# Results published in PubChem BioAssay (EPA / NIEHS).
# Activity calls are given as the source filed them. The calls were made as follows: active = hit-call score of the fitted dose curve at least 0.9, where 1 is the maximum; inactive = score below 0.9.
# Assay: ATG_DR4_LXR_CIS: Attagene CIS-FACTORIAL HepG2 Assay for human Liver X Receptor (LXR), DR4 submotif (AID 2282929)
# Details: HepG2 Attagene DR4 cis-reporter, mRNA transcription; actives raise or lower the signal
# Method: ATG_CIS is a cell-based, multiplexed-readout assay that uses HepG2, a human liver cell line, with measurements taken at 24 hours after chemical dosing in a 24-well plate.ATG_DR4_LXR_CIS is one of 52 assay component(s) measured or calculated from the ATG_CIS assay. It is designed to make measurements of mRNA induction, a form of inducible reporter, as detected with fluorescence intensity signals by Reverse transcription polymerase chain reaction (RT-PCR) and Capillary electrophoresis technology.Data from the assay component ATG_DR4_LXR_CIS was analyzed into 1 assay endpoint. This assay endpoint, ATG_DR4_LXR_CIS, was analyzed with bidirectional fitting relative to DMSO as the negative control and baseline of activity. Using a type of inducible reporter, measures of mRNA for gain or loss-of-signal activity can be used to understand the reporter gene at the transcription factor-level as they relate to the gene NR1H2 and NR1H3. Furthermore, this assay endpoint can be referred to as a primary readout, because this assay has produced multiple assay endpoints where this one serves a reporter gene function. To generalize the intended target to other relatable targets, this assay endpoint is annotated to the nuclear receptor intended target family, where the subfamily is non-steroidal.
# Human liver HepG2 cells are transiently transfected with multiple reporter transcription units (MRTUs) in 6-well plates using FuGene 6 reagent (Roche; 3 ml FuGene/1 mg DNA). The MRTU constructs are regulated by a cis-regulating element (promoter). […] A major difference between the CIS and TRANS system is that in CIS activities of endogenous TFs are measured, whereas the TRANS assay evaluates changes in activities of exogenous, chimeric NR-Gal4 proteins. […] At the end of 24 hour incubation, total RNA was isolated using TriZol reagent (Invitrogen). The isolated RNA is then reverse-transcribed using oligo(dT) primer and Mo-MLV reverse transcriptase (Invitrogen) with DNAse I (Ambion) treatment for 30 min. The one-tenth of the produced cDNA was amplified by PCR using Taq DNA polymerase (Invitrogen) and two reporter sequence-specific primers. The PCR products were fluorescently labeled by primer extension with 6-arboxyfluorescein (6-FAM) 5'-labeled reporter sequence-specific primer (2 min at 95 C, 20 s at 68 C and 10 min at 72 C) and these products were digested with 5U of HpaI (New England Biolabs) for 2h at 37 C. The fragments were purified using Qiaquick PCR columns (Qiagen), analyzed on an ABI 3130xL genetic analyzer (Applied Biosystems) with peak positions identified by using a set of X-rhodamine (ROX)-labeled MapMarker1000 molecular weight standards (BioVentures). The raw capillary electrophoresis data was processed using Attagraph software (Attagene).
Structure (SMILES),outcome,AC50
COCC(=O)O,inactive,–
C1CNCCN1,inactive,–
CC1C(C)(C)C2=C(C(=O)CCC2)C1(C)C (stereo not given),inactive,–
CC(C)=CCCC(C)=CC#N,inactive,–
CCCCC(CC)COC(=O)/C=C/c1ccc(OC)cc1 (stereo not given),inactive,–
CC1=CC=C(C(C)C)CC1,inactive,–
CC(C)=CCl,inactive,–
CC(CCC(=O)O)(c1ccc(O)cc1)c1ccc(O)cc1,inactive,–
CCCCCCO,inactive,–
CC1CC(=O)CC(C)(C)C1 (stereo not given),inactive,–
Cc1ccc([N+](=O)[O-])cc1N,inactive,–
O=C(Cl)c1ccc(C(=O)Cl)cc1,inactive,–
CCCCC(CC)COS(=O)(=O)O (stereo not given),inactive,–
COc1ccc(-c2coc3cc(O)cc(O)c3c2=O)cc1,inactive,–
CCCCCOC(=O)CCCCC,inactive,–
CC(C)CC(=O)OCc1ccccc1,inactive,–
CC1=CCC(C(C)C)C=C1 (stereo not given),inactive,–
COc1ccc(C(=O)/C(Br)=C\C(=O)O)cc1,–,27.8 µM (active)
CCCc1ccc(O)c(OC)c1,–,33.8 µM (active)
Fc1ccc(Br)cc1,inactive,–

Structure (SMILES),outcome,AC50
CCCCNC(=S)NCCCC,inactive,–
CCc1cccc(C)c1N,inactive,–
Cc1ccccc1CCO,inactive,–
CC(=O)/C=C/C1C(C)=CCCC1(C)C (stereo not given),inactive,–
COc1nccnc1CC(C)C,inactive,–
CCOC(=O)c1ccccc1C,inactive,–
CCOc1ccc(NC(N)=O)cc1,inactive,–
Nc1nc(N)nc(-c2ccccc2)n1,inactive,–
C=CC(C)(O)CC/C=C(\C)CC (stereo not given),inactive,–
COC(=O)CC(C)CCC=C(C)C (stereo not given),inactive,–
CCCSSCCC,inactive,–
Cc1c(C(=O)c2c[nH]n(C)c2=O)ccc(S(C)(=O)=O)c1C1=NOCC1,inactive,–
CCCCCC[C@@H](O)C/C=C\CCCCCCCC(=O)OCC(O)CO (stereo not given in full),–,163 µM (active)
O=C(Cl)c1c(Cl)c(Cl)c(C(=O)Cl)c(Cl)c1Cl,inactive,–
C=C(C)C(=O)OCC(O)COc1ccc(C(C)(C)c2ccc(OCC(O)COC(=O)C(=C)C)cc2)cc1 (stereo not given),inactive,–
CCCCCC1=CCCC1=O,inactive,–
CCCCCCCO,inactive,–
O=C(O)c1ccc2c(c1)C(=O)OC2=O,inactive,–
CC(=O)OC/C=C(/C)CCC=C(C)C,inactive,–
C=CC(=O)NC(C)(C)C,inactive,–
